Data on 39 molecules can be found in PubChem BioAssay (Tox21).

Several values for one entry are separate records, joined by “and”; a condition that tells them apart may be missing. Equal entries are not always repeated. Unmarked numbers belong to inactive results. Results filed as inconclusive are left out. A call without a number means that no potency is given here. Activity calls are given as the source filed them. Unless noted, the call rests on the fitted dose curve; in most records, active means well fitted curve in the direction sought with a large enough effect in the repeat runs; inconclusive means weak or mixed curves; inactive means no such curve, though single readings can be large; an effect the other way counts as inactive or inconclusive.

Androgen receptor (Homo sapiens), sequence (P10275 whole entry, looked up): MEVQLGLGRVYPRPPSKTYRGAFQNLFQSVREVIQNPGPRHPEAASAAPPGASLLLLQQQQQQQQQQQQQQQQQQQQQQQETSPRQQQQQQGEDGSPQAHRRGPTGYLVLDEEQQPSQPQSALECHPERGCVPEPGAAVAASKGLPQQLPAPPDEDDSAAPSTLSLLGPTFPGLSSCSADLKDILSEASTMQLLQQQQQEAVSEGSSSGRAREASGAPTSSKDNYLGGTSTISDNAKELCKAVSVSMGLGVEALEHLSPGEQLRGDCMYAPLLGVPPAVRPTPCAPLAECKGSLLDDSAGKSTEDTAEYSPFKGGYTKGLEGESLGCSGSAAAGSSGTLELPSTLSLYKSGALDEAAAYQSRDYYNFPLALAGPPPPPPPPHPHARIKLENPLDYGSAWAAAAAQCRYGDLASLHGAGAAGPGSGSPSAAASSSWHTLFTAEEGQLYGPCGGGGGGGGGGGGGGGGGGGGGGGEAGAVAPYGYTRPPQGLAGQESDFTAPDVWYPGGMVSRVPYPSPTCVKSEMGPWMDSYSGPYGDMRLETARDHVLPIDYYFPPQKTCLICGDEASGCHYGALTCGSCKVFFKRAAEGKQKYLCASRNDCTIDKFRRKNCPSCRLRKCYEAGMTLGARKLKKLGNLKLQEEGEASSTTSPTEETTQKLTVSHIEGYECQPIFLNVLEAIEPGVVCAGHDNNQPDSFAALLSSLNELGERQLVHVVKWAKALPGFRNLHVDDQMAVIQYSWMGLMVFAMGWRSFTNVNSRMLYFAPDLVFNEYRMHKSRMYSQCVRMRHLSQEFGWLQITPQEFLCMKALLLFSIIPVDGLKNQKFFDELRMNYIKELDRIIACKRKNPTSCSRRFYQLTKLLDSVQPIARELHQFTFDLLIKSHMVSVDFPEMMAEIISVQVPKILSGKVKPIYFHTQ

System in the first experiment: not listed separately
The experiment in a line: qHTS assay for identifying genotoxic compounds that show differential cytotoxicity against isogenic chicken DT40 cell lines with known DNA damage response pathways - Rad54/Ku70 mutant cell line (AID 743015). Further: nearly all actives have a fitted effect of over 60% in size. Further: potency means the concentration at half of the fitted maximal effect. As to conditions: DT40 Rad54/Ku70 mutant viability, CellTiter-Glo, 40 h; series mostly up to 66.8 µM. On the technique in general: In qHTS, concentration-response curves come from the screen itself.
In the case of `CC1=C(C)S(=O)(=O)CCS1(=O)=O`, the Potency was 60 µM (active) and 61.1 µM (active).
Same read-out and setting: the result for `O=c1[nH]c(=O)n([C@H]2C[C@H](O)[C@@H](CO)O2)cc1Br` reads 11.9 µM (active) and 24.7 µM (active).
As for `C#C[C@]1(O)CC[C@H]2[C@@H]3CCC4=CC(=O)CC[C@@H]4[C@H]3CC[C@@]21C`, the Potency was 27.3 µM (active).
Same read-out and setting: the result for `CSCCC=O` reads “inactive”; that for `O=C(OCCOCCOC(=O)c1ccccc1)c1ccccc1`, “inactive”.

System in a further experiment: not listed separately
The experiment in a line: qHTS assay to identify small molecule antagonists of the androgen receptor (AR) signaling pathway - cell viability counter screen (AID 743033; further: nearly all actives have a fitted effect of over 45% in size; further: potency means the concentration at half of the fitted maximal effect). To be noted: AR-bla HEK293 viability, CellTiter-Glo luminescence, 16 h; series mostly up to 58.5 µM.
Turning to `CC(=O)c1ccccc1`, the Potency result is “inactive”.
Same read-out and setting: with `COS(C)(=O)=O` the entry was “inactive”; with `OC[C@H]1O[C@@](CO)(O[C@H]2O[C@H](CO)[C@@H](O)[C@H](O)[C@H]2O)[C@@H](O)[C@@H]1O`, “inactive”.
For `O=C(O)CC(C(=O)O)C(CC(=O)O)C(=O)O` (stereo unspecified), the Potency entry is “inactive”.
Still for that read-out and setting: the result for `COCCCOc1ccnc(CS(=O)c2nc3ccccc3[nH]2)c1C` (stereo unspecified) reads “inactive”; that for `CC(C)c1ccc(S(=O)(=O)O)cc1`, “inactive”.
As to `CCCSc1ccc2nc(NC(=O)OC)[nH]c2c1`, the Potency result is “inactive”.
Still for that read-out and setting: the result for `CCN(CC)CCCC(C)Nc1ccnc2cc(Cl)ccc12` (stereo unspecified) reads “inactive”; that for `C=CCOC(=O)c1ccccc1C(=O)OCC=C`, “inactive”; that for `O=P(OC(CCl)CCl)(OC(CCl)CCl)OC(CCl)CCl`, “inactive”.
On the same count and under the same terms, the result for `CC1CCC2CC1C2(C)C` (stereo unspecified) reads “inactive”; that for `O=C(Oc1ccccc1)c1ccccc1`, “inactive”; that for `COc1ccc(Nc2ccccc2)c(C)c1`, “inactive”.
Still for that read-out and setting: the result for `O=C1CCC(N2C(=O)c3ccccc3C2=O)C(=O)N1` (stereo unspecified) reads “inactive”.
Regarding `CCCCCC/C(C=O)=C\c1ccccc1`, the Potency entry is “inactive”.
Turning to `CC1=C(C)S(=O)(=O)CCS1(=O)=O`, the Potency entry was “inactive”.
Regarding `COc1ccc(Cl)cc1C(=O)NCCc1ccc(S(=O)(=O)NC(=O)NC2CCCCC2)cc1`, the Potency result was “inactive”.
On to `O=C(O)c1ccc(C(=O)O)cc1`, for which the Potency result is “inactive”.
On the same count and under the same terms, the result for `O=c1[nH]c(=O)n([C@H]2C[C@H](O)[C@@H](CO)O2)cc1Br` reads “inactive”; that for `COc1ccc2cc([C@H](C)C(=O)O)ccc2c1`, “inactive”; that for `CCc1ccc(CCOc2ccc(CC3SC(=O)NC3=O)cc2)nc1` (stereo unspecified), “inactive”.
Regarding `Cc1occc(=O)c1O`, the Potency result was “inactive”.
On the same count and under the same terms, the result for `Cc1ccc2oc(=O)ccc2c1` reads “inactive”; that for `CN(C)CCCN`, “inactive”.
Same read-out and setting: with `C#C[C@]1(O)CC[C@H]2[C@@H]3CCC4=CC(=O)CC[C@@H]4[C@H]3CC[C@@]21C` the entry was “inactive”.
For the molecule `CCCC(C)=O`, the Potency result was “inactive”.
Same read-out and setting: with `Cc1ccc(S(N)(=O)=O)cc1` the entry was “inactive”.
Consider `CCCCC(CC)COC(=O)CCCCC(=O)OCC(CC)CCCC` (stereo unspecified), for which the Potency result is “inactive”.
With `c1c[nH]cn1`, the Potency entry was “inactive”.
Regarding `CCN(CC)c1ccc(C(=O)c2ccccc2C(=O)O)c(O)c1`, the Potency entry was “inactive”.
Consider `CSCCC=O`, for which the Potency entry was “inactive”.
As for `NNc1nncc2ccccc12`, the Potency was 21.9 µM (active).
On the same count and under the same terms, with `CC1=CCC2CC1C2(C)C` (stereo unspecified) the entry was “inactive”; with `O=C(O)CCCCCCCCCCC(=O)O`, “inactive”; with `O=C(OCCOCCOC(=O)c1ccccc1)c1ccccc1`, “inactive”.
Still for that read-out and setting: the result for `Fc1ccc(Br)cc1` reads “inactive”; that for `Cc1cnc(C(=O)NCCc2ccc(S(=O)(=O)NC(=O)NC3CCCCC3)cc2)cn1`, “inactive”.

Another experiment concerns the target Androgen receptor (Homo sapiens) (UniProt P10275). The experiment in a line: qHTS assay to identify small molecule agonists of the androgen receptor (AR) signaling pathway (AID 743036; active means well fitted activation curve with a large enough effect in the signal ratio in the repeat runs, with a control signal flat, not every such curve was filed as active; the % refers to the signal ratio). To be noted: HEK293 AR-UAS-bla GripTite, beta-lactamase FRET ratio, 16 h; series mostly up to 62.4 µM. The gist of the method: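 HEK293 cells stably carrying a UAS-driven beta-lactamase reporter (GeneBLAzer AR-UAS-bla-GripTite) were plated at 2,000 cells/well, rested 4 h at 37C, then exposed to compounds in DMSO for 16 h. LiveBLAzer B/G FRET substrate was added for 2 h at room temperature; fluorescence read.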
Regarding `CC1=C(C)S(=O)(=O)CCS1(=O)=O`, the Potency result was “inactive”.
The same measure, in the same setting: the result for `c1ccc2c(c1)ccc1ccccc12` reads “inactive”.
Turning to `CCCCCCCCCCCCOCCO`, the Potency entry is “inactive”.

The target is the same in a further experiment. The experiment in a line: qHTS assay to identify small molecule agonists of the androgen receptor (AR) signaling pathway using the MDA cell line (AID 743040; further: nearly all actives have a fitted effect of over 20% in size). As to conditions: MDA-kb2 AR-luc cells, MMTV luciferase, 16 h; series mostly up to 70.3 µM. In outline: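 Cell-based luciferase reporter: MDA-kb2, MMTV promoter (AR + GR response elements). 16 h compound exposure at 37C; ONE-Glo, 30 min RT, luminescence.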
Take `CC1=C(C)S(=O)(=O)CCS1(=O)=O`: the Potency entry is “inactive”.
Turning to `c1ccc2c(c1)ccc1ccccc12`, the Potency result was “inactive”.
On the same count and under the same terms, with `CCCCCCCCCCCCOCCO` the entry was “inactive”.

System in another experiment: not listed separately
The experiment in a line: qHTS assay to identify small molecule antagonists of the androgen receptor (AR) signaling pathway using the MDA cell line - cell viability counter screen (AID 743041; further: nearly all actives have a fitted effect of over 45% in size). As to conditions: MDA-kb2 viability, CellTiter-Fluor, 16 h, cells co-treated with R1881 androgen agonist; series mostly up to 70.3 µM. The gist of the method: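 In this qHTS counter assay, fluorescence intensity after CellTiter-Fluor addition indicated viability of MDA-kb2 AR-luc cells given compounds and R1881 for 16 h at 37C.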
With `CC(=O)c1ccccc1`, the Potency entry was “inactive”.
Consider `COS(C)(=O)=O`, for which the Potency result was “inactive”.
Same read-out and setting: with `OC[C@H]1O[C@@](CO)(O[C@H]2O[C@H](CO)[C@@H](O)[C@H](O)[C@H]2O)[C@@H](O)[C@@H]1O` the entry was “inactive”; with `O=C(O)CC(C(=O)O)C(CC(=O)O)C(=O)O` (stereo unspecified), “inactive”.
For `COCCCOc1ccnc(CS(=O)c2nc3ccccc3[nH]2)c1C` (stereo unspecified), the Potency result is “inactive”.
With `CC(C)c1ccc(S(=O)(=O)O)cc1`, the Potency entry was “inactive”.
Same read-out and setting: with `CCCSc1ccc2nc(NC(=O)OC)[nH]c2c1` the entry was “inactive”.
Regarding `CCN(CC)CCCC(C)Nc1ccnc2cc(Cl)ccc12` (stereo unspecified), the viability change, negative = cytotoxic was -15.9% [at 8.47 µM].
For `C=CCOC(=O)c1ccccc1C(=O)OCC=C`, the Potency entry is “inactive”.
For the molecule `O=P(OC(CCl)CCl)(OC(CCl)CCl)OC(CCl)CCl`, the Potency entry was “inactive”.
Still for that read-out and setting: the result for `CC1CCC2CC1C2(C)C` (stereo unspecified) reads “inactive”; that for `O=C(Oc1ccccc1)c1ccccc1`, “inactive”.
Still for that read-out and setting: the result for `COc1ccc(Nc2ccccc2)c(C)c1` reads “inactive”; that for `O=C1CCC(N2C(=O)c3ccccc3C2=O)C(=O)N1` (stereo unspecified), “inactive”; that for `CCCCCC/C(C=O)=C\c1ccccc1`, “inactive”.
Still for that read-out and setting: the result for `CC1=C(C)S(=O)(=O)CCS1(=O)=O` reads “inactive”.
Consider `COc1ccc(Cl)cc1C(=O)NCCc1ccc(S(=O)(=O)NC(=O)NC2CCCCC2)cc1`, for which the Potency result is “inactive”.
Turning to `O=C(O)c1ccc(C(=O)O)cc1`, the Potency entry was “inactive”.
Take `O=c1[nH]c(=O)n([C@H]2C[C@H](O)[C@@H](CO)O2)cc1Br`: the Potency result was “inactive”.
`COc1ccc2cc([C@H](C)C(=O)O)ccc2c1`: the Potency result is “inactive”.
The same measure, in the same setting: with `CCc1ccc(CCOc2ccc(CC3SC(=O)NC3=O)cc2)nc1` (stereo unspecified) the entry was “inactive”; with `Cc1occc(=O)c1O`, “inactive”; with `Cc1ccc2oc(=O)ccc2c1`, “inactive”.
On the same count and under the same terms, the result for `CN(C)CCCN` reads “inactive”; that for `c1ccc2c(c1)ccc1ccccc12`, “inactive”.
With `C#C[C@]1(O)CC[C@H]2[C@@H]3CCC4=CC(=O)CC[C@@H]4[C@H]3CC[C@@]21C`, the Potency result was “inactive”.
For the molecule `CCCC(C)=O`, the Potency result was “inactive”.
As for `Cc1ccc(S(N)(=O)=O)cc1`, the Potency result was “inactive”.
The same measure, in the same setting: the result for `CCCCCCCCCCCCOCCO` reads “inactive”.
For `CCCCC(CC)COC(=O)CCCCC(=O)OCC(CC)CCCC` (stereo unspecified), the Potency entry is “inactive”.
In the case of `c1c[nH]cn1`, the Potency entry was “inactive”.
Same read-out and setting: the result for `CCN(CC)c1ccc(C(=O)c2ccccc2C(=O)O)c(O)c1` reads “inactive”; that for `CSCCC=O`, “inactive”; that for `CC1=CCC2CC1C2(C)C` (stereo unspecified), “inactive”.
On to `O=C(O)CCCCCCCCCCC(=O)O`, for which the Potency result is “inactive”.
Regarding `O=C(OCCOCCOC(=O)c1ccccc1)c1ccccc1`, the Potency entry was “inactive”.
Regarding `Fc1ccc(Br)cc1`, the Potency entry is “inactive”.
With `Cc1cnc(C(=O)NCCc2ccc(S(=O)(=O)NC(=O)NC3CCCCC3)cc2)cn1`, the Potency result is “inactive”.
